The full list was thinned out, with hits kept by preference.
Apoferritin bind: candidate novel general anesthetic via apoferritin binding | P02791 | apoferritin/1-aminoanthracene competitive binding, fluorescence | Potency, µM (titrated, usually from 77.5 µM), for inactives: top-dose activity change, negative = displacement, hits mostly inhibitors | 0.074% of 350,000 active | AID 485281; further: on the % scale 0 is the no-effect control and ±100 the full control effect; nearly all actives have a fitted effect of over 20% in size
Target sequence (P02791 2-175 limits assumed): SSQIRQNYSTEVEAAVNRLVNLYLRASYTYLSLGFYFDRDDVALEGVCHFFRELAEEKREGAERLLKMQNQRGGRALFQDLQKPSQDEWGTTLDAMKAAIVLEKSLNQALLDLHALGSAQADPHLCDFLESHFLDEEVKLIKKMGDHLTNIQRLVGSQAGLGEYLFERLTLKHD
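In PBS, apoferritin at 10 uM is loaded with 1-AMA from a 50% saturated solution. After 10 min of compound exposure at ambient temperature, reduced 535 nm fluorescence indicates probe displacement.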
Epigenetic reg: regulators of epigenetic silencing causing reporter derepression in mouse cells | AID 1865 | 0.2% of 280,000 active | murine LDR cells, GFP reporter derepression, 30 h | Potency, µM (doses to about 53.9 µM), for inactives: at the top dose GFP activation, most hits filed as activators; further: % of control where 0% means no effect; nearly all actives have a fitted effect of over 60% in size
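In this reporter-derepression format, murine cells bearing a silenced integrated CMV-GFP locus incubate with test compound (30 h, 37 C), then are washed and imaged; fluorescent objects of 20–120 um count as induced cells.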
HTT cytoprotect: protects HTT-Q103 PC12 cells, measured by ATP; PC12 HTT-Q103 induced, cytoprotection, ATP luminescence, 40 h; Potency, µM (doses to about 56.4 µM), for inactives: cytoprotection (ATP increase), usual class: activators; 0.14% of 230,000 active; further: % of control where 0% means no effect; nearly all actives have a fitted effect of over 45% in size
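Huntington model: PC12 line, ecdysone-inducible HTTQ103 exon1–GFP, tebufenozide 100 nM. Test articles in a dose series. Endpoint luminescence from cellular ATP.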
PTAP TSG101 blk: blocks PTAP/TSG101 interaction to inhibit HIV-1 budding; Q99816; Fluorescence polarization, FITC-PTAP peptide / Tsg101 binding; Potency, µM (highest dose often 115 µM), inactives show at the top dose activity change, negative = inhibition, actives largely listed as inhibitors; 340,000 tested, under 10 active; active means well fitted inhibition curve with a large enough effect in the main read-out, with a control signal flat, not every such curve was filed as active; inconclusive means small, poorly fitted or top-dose-only effect, or effect the other way, or a change in a side signal; inactive means no such curve, though single readings can be large or run the other way; further: % of control where 0% means no effect
Target sequence (Q99816 whole entry, looked up): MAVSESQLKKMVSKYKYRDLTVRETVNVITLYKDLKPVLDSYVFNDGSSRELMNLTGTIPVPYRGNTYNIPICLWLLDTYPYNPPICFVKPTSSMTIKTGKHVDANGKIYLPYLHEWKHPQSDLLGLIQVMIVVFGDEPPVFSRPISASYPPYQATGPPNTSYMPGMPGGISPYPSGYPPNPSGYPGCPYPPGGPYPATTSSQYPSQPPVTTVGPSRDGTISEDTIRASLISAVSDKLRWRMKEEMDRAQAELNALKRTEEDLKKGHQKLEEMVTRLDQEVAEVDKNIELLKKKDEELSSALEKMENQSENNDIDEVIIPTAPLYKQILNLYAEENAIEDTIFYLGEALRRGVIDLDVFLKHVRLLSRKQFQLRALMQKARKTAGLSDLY
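Tsg101 binding domain (10 uM final) was mixed with compound and a FITC-labeled PTAP peptide (50 nM final) in HEPES pH 7.5 buffer with NaCl, Tween 20, EDTA and TCEP; fluorescence polarization was read after 20 min at r.t.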
HTT aggregate: mutant huntingtin aggregation inhibition; Potency, µM (top dose mostly 46.1 µM), for inactives: at the top dose activity change, negative = inhibition, hits mostly inhibitors; PC12 HttQ103-GFP aggregates, Acumen cytometry, 40 h; 1.1% of 220,000 active; further: on the % scale 0 is the no-effect control and ±100 the full control effect; nearly all actives have a fitted effect of over 60% in size
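PC12 cells stably carrying ecdysone-inducible HTT exon 1 Q103–GFP were induced with tebufenozide (100 nM final) and treated with library compounds in titration. GFP aggregates in lysates were counted by laser scanning cytometry.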
PINK1 expr mod: PINK1 expression modulation | PINK1 immunofluorescence, high-content cytometry, 24 h | Potency, µM (highest dose often 76.6 µM), without a hit: at the highest dose activation (PINK1 increase), most hits filed as activators | 0.2% of 410,000 active; active means well fitted activation curve with a large enough effect; inconclusive means small, poorly fitted or top-dose-only effect; cell line not stated here; further: % of control where 0% means no effect; nearly all actives have a fitted effect of over 65% in size
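PINK1 protein level read as immunofluorescence by microplate cytometer in a fixed, stained stable cell line after 24 h exposure to five compound concentrations, with CCCP as control.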
Numbers without * were called inactive; ! = not active in a repeat; [ ] = dose if it differs, or a comment. Unless noted, the call rests on the fitted dose curve; in most records, active means well fitted curve in the direction sought with a large enough effect; inconclusive means small, poorly fitted or top-dose-only effect, or another doubt; inactive means no such curve, though single readings can be large; an effect the other way counts as inactive or inconclusive. Potency means the concentration at half of the fitted maximal effect.

`CCOC(=O)c1ccc(NC(=O)N2CCN(c3ccccn3)CC2)cc1` gave Apoferritin bind 4%, Epigenetic reg -1%, HTT cytoprotect 2%, PTAP TSG101 blk -4%, HTT aggregate 0.56µM* and PINK1 expr mod 1%.
Screening CSCC[C@H](NC(=O)[C@H](CC(C)C)NC(=O)[C@H](Cc1c[nH]c2ccccc12)NC(=O)[C@H](CCC(N)=O)NC(=O)[C@@H](NC(=O)[C@H](Cc1ccccc1)NC(=O)[C@H](CC(=O)O)NC(=O)[C@H](CCC(N)=O)NC(=O)[C@H](C)NC(=O)[C@H](CCCNC(=N)N)NC(=O)[C@H](CCCNC(=N)N)NC(=O)[C@H](CO)NC(=O)[C@H](CC(=O)O)NC(=O)[C@H](CC(C)C)NC(=O)[C@H](Cc1ccc(O)cc1)NC(=O)[C@H](CCCCN)NC(=O)[C@H](CO)NC(=O)[C@H](Cc1ccc(O)cc1)NC(=O)[C@H](CC(=O)O)NC(=O)[C@H](CO)NC(=O)[C@@H](NC(=O)[C@H](Cc1ccccc1)NC(=O)[C@@H](NC(=O)CNC(=O)[C@H](CCC(N)=O)NC(=O)[C@H](CO)NC(=O)[C@@H](N)Cc1cnc[nH]1)[C@@H](C)O)[C@@H](C)O)C(C)C)C(=O)N[C@@H](CC(N)=O)C(=O)N[C@H](C(=O)O)[C@@H](C)O returned Apoferritin bind -11%.
Screening Cc1cccn2c(=O)c3cc(C(=O)NCc4ccco4)c(=N)n(CCOCCO)c3nc12 returned Apoferritin bind -7%, Epigenetic reg 2%, HTT cytoprotect -86%, PTAP TSG101 blk -9%, HTT aggregate 2.8µM* and PINK1 expr mod 1%.
`CCS(=O)(=O)c1ccc(N=Nc2ccc(O)c3ncccc23)c(OC)c1` gave Apoferritin bind -14%, Epigenetic reg 3.5µM*, HTT cytoprotect -199%, PTAP TSG101 blk -4%, HTT aggregate inconclusive and PINK1 expr mod 14µM*.
Screening COc1ccccc1NC(=S)N(Cc1ccc(C)cc1)Cc1cccnc1 returned Apoferritin bind 68%, Epigenetic reg 0%, HTT cytoprotect -4%, PTAP TSG101 blk -2%, HTT aggregate 11% and PINK1 expr mod 2%.
For COc1ccc(N2C(=O)c3ccccc3NC2c2ccc(OC)c(COc3ccccn3)c2)cc1 (centres undefined) the results were Apoferritin bind 1%, Epigenetic reg 0%, HTT cytoprotect -8%[10 µM], PTAP TSG101 blk -1%, HTT aggregate 2% and PINK1 expr mod 1%.
`CCCCCCCCCCCCCCCCn1cc[n+](C)c1` gave Apoferritin bind inconclusive, Epigenetic reg 0%, HTT cytoprotect -41%[10 µM], PTAP TSG101 blk 1%, HTT aggregate 13µM*! and PINK1 expr mod -3%.
`Cc1ccc(CN2C[C@@H](Sc3nc(C)cc(C)n3)C[C@H]2C(=O)N2CCN(c3ccccc3F)CC2)cc1` gave PINK1 expr mod 0%.
`Cc1cc(C)n2nc(SCc3nnc(SCc4ccccc4C)s3)nc2n1` gave Apoferritin bind inconclusive, Epigenetic reg 0%, HTT cytoprotect 18%[10 µM], PTAP TSG101 blk -2% and HTT aggregate 13µM*.
For O=C1N/C(=N\N=C\c2cccnc2)SC1Cc1ccc(SC(F)F)cc1 (centres undefined) the results were Apoferritin bind -8%, Epigenetic reg 4%, HTT cytoprotect -68%[10 µM], PTAP TSG101 blk -2%, HTT aggregate 5.6µM* and PINK1 expr mod 0%.
Screening CCCC(=O)N1CCN(c2ccc(NC(=O)c3ccc([N+](=O)[O-])o3)cc2)CC1 returned Apoferritin bind -15%, Epigenetic reg inconclusive, HTT cytoprotect -73%, PTAP TSG101 blk -3%, HTT aggregate 22µM* and PINK1 expr mod 0%.
`CCOC(=O)c1cc(-c2ccccc2)n(CCC(=O)Nc2ccc(C(F)(F)F)cc2)c1C` gave Apoferritin bind 56%, Epigenetic reg inconclusive and PINK1 expr mod 40µM*.
C=CCc1cccc(/C=N/NC(=O)CNc2ccccc2OC)c1O was read as Apoferritin bind inconclusive, Epigenetic reg 8%, HTT cytoprotect -120%, PTAP TSG101 blk -5%, HTT aggregate 20µM* and PINK1 expr mod 4%.
For Brc1cccc(-c2nnn3c2nc(NCc2ccc4c(c2)OCO4)c2ccccc23)c1 the results were Apoferritin bind 0%, Epigenetic reg 13% and PINK1 expr mod 0%.
For CCCc1nc2cccnc2n1C1CCN(C(=O)CC2NC(=O)c3ccccc32)CC1 (centres undefined) the results were PINK1 expr mod 1%.
CN(C(=S)Nc1ccc(SC(F)F)cc1)C(c1ccccc1)c1ccccc1 was read as Apoferritin bind -7%, PTAP TSG101 blk 1% and PINK1 expr mod inconclusive.
O=[N+]([O-])c1ccc(-c2cnc3ccccc3n2)cc1 was read as Apoferritin bind -6%, PTAP TSG101 blk 0% and PINK1 expr mod 1%.
`CCOc1ccccc1C1CC(=O)NC2=C1C(=O)CC(C)(C)C2` (centres undefined) gave Apoferritin bind -9%, Epigenetic reg 2%, HTT cytoprotect -29%, PTAP TSG101 blk -5%, HTT aggregate 35µM* and PINK1 expr mod 0%.
For CC(=O)c1ccc(NC(=O)CSc2nnc(Cn3cnc4ccccc43)o2)cc1 the results were Apoferritin bind -14%, Epigenetic reg 0%, HTT cytoprotect 2%[10 µM], PTAP TSG101 blk -5%, HTT aggregate -2%[9.22 µM] and PINK1 expr mod -1%.
O=C(Nc1ccccc1)c1cccc(C(F)(F)F)c1 was read as Apoferritin bind 4%, Epigenetic reg 1%, HTT cytoprotect 22%[10 µM], PTAP TSG101 blk -2%, HTT aggregate 20% and PINK1 expr mod 4%.
Screening O=C(N/N=C/c1cccc(F)c1)c1c(O)c2ccccc2[nH]c1=O returned Apoferritin bind -3%, Epigenetic reg 1%, HTT cytoprotect -1%[10 µM], PTAP TSG101 blk 0%, HTT aggregate inconclusive and PINK1 expr mod 2.8µM*.
`C=CCc1cccc(/C=C/c2cc(=O)c3ccccc3[nH]2)c1O` gave Apoferritin bind 5%, Epigenetic reg 4%, HTT cytoprotect -88%[10 µM], PTAP TSG101 blk 0%, HTT aggregate 3.2µM* and PINK1 expr mod inconclusive.
Screening O=C(Nc1cccc(F)c1)c1ccc(-c2ccccc2Cl)o1 returned Apoferritin bind -20%, Epigenetic reg -2%, PTAP TSG101 blk -3%, HTT aggregate 7% and PINK1 expr mod inconclusive.
`Nc1[nH]n2c(=O)cc(-c3ccccc3)nc2c1N=Nc1ccccc1` gave Apoferritin bind -11%, Epigenetic reg 0%, HTT cytoprotect -79%, PTAP TSG101 blk -10%, HTT aggregate 3.2µM* and PINK1 expr mod 4%.
Oc1ccc(CN2CCN(c3ccccc3)CC2)c2cccnc12 was read as Apoferritin bind -7%, Epigenetic reg 3.5µM*, HTT cytoprotect 17%[10 µM], PTAP TSG101 blk -7%, HTT aggregate -31% and PINK1 expr mod inconclusive.
Screening Cc1cc(C)c(O)c(-c2cc(C(=O)Nc3ccc(S(=O)(=O)N4CCOCC4)cc3)[nH]n2)c1 returned Apoferritin bind inconclusive, Epigenetic reg 3%, HTT cytoprotect -94%[0.074 µM], PTAP TSG101 blk -8%, HTT aggregate 20µM* and PINK1 expr mod 23%.
Screening CC1(C)CC(=O)C2=C(C1)NC(SCC(=O)Nc1ccccc1)=C(C#N)C21CCCCC1 returned Apoferritin bind -9%, Epigenetic reg 0%, HTT cytoprotect -15%, PTAP TSG101 blk -2%, HTT aggregate -20% and PINK1 expr mod inconclusive.
Screening O=C(COC(=O)c1ccccn1)NC12CC3CC(CC(C3)C1)C2 returned Apoferritin bind 7.9µM*, Epigenetic reg 4%, HTT cytoprotect -1%, PTAP TSG101 blk -5%, HTT aggregate 1% and PINK1 expr mod 1%.

Screening data (PubChem)
